Data taken from PubChem BioAssay AID624169 (The Scripps Research Institute Molecular Screening Center, 2012).
The campaign covered roughly 360,000 compounds. About 2,400 (0.67%) were called active. For the sample, actives were picked, then their nearest neighbours and some compounds at random. A number with no mark means an inactive call.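 The calls were made as follows: active = activation above a run cutoff, the mean activation of all tested compounds plus 3 SD (cut at about 14% in these data); inactive = the rest.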

Target: 5-hydroxytryptamine receptor 2A (Mus musculus) (UniProt P35363)
Sequence (P35363 whole entry, looked up): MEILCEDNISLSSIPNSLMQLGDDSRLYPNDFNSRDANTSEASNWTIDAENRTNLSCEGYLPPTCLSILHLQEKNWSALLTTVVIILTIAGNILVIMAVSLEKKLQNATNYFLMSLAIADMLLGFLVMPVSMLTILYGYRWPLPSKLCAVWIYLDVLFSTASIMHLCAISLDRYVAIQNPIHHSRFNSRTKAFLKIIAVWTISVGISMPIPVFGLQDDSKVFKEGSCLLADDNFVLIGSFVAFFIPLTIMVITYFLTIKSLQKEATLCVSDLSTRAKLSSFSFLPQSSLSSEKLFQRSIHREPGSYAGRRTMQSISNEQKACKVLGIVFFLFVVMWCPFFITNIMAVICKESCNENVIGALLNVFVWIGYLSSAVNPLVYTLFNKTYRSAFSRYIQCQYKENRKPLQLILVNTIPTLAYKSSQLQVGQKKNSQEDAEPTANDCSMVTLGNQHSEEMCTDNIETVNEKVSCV
Assay: mouse Htr2a agonists via beta-arrestin recruitment, primary screen, cell-based, luminescence (AID 624169);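 also: 0% = plate median of compound wells and 100% = 30 µM serotonin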
Conditions: CHO-K1 mHTR2A beta-arrestin complementation, at 7.6 µM, hits give high values, percent of 30 µM serotonin response

Row | Compound | activation
1 | Cc1cc(C(=O)OCC(=O)N2c3ccccc3NC(=O)C2(C)C)c(C)n1-c1ccccc1 | 15.2% (active)
2 | COc1cc(Cl)ccc1OCc1cc(C(=O)N(C)CCc2c(C)n[nH]c2C)no1 | -10.7%
3 | CCSCc1nc(N)nc(NCCc2ccccc2)n1 | -1.03%
4 | Cn1c2c(c(=O)n(C)c1=O)C(c1cccc([N+](=O)[O-])c1)Nc1ccccc1O2 (configuration not stated) | -3.64%
5 | Cc1nc2ccc(NC(=O)C3CCCCC3)cc2s1 | 5.67%
6 | N#CC1=C(SCc2ccc(C#N)cc2)N=C(N)C(c2nc(-c3ccccc3)cs2)C12CCCCC2 (configuration not stated) | -0.07%
7 | Cc1nnc(C)c2c(C)n(N)c(C)c12 | -1.02%
8 | Cc1ccc2nc(NC(=O)C3CCN(S(=O)(=O)c4ccc5c(c4)oc(=O)n5C)CC3)sc2c1 | -3.71%
9 | CC(C)c1cc(C(=O)O)on1 | 16.1% (active)
10 | COc1ccc(NC(=O)CSc2nc(SC)ns2)c(OC)c1 | 0.26%
11 | Cc1ccc(CN2CCN(/N=C/c3ccco3)CC2)c(C)c1 | -2.05%
12 | CCN(CC)CCn1cnc2c1c(=O)n(CCOC(=O)c1cc(OC)c(OC)c(OC)c1)c(=O)n2C | -1.4%
13 | Cc1ccc(S(=O)(=O)/N=C(\N)c2ccc(F)cc2)cc1 | 0.59%
14 | O=C(OCc1nnc(-c2ccccc2)o1)c1ccc2c(c1)C(=O)N(CCc1ccccc1)C2=O | 1.62%
15 | Cc1cc([N+](=O)[O-])ccc1NC1CCCC1 | 15.6% (active)
16 | CC1(C)CCSC(/C=C/c2ccccc2)=N1 | -2.29%
17 | O=C(NCc1ccccc1CN1CCCC1)C1CCN(S(=O)(=O)c2ccc(Cl)cc2)CC1 | -12.7%
18 | COc1ccc(NS(=O)(=O)c2cc(C(=O)Nc3ccccc3C(=O)O)ccc2C)cc1 | 17.9% (active)
19 | O=C1N(Cc2ccc3c(c2)OCO3)c2ccccc2C1(O)c1c[nH]c2ccccc12 (configuration not stated) | 4.88%
20 | COc1cc(OC)cc(C(=O)NNC(=O)CCOc2ccccc2OC)c1 | -0.14%
21 | COc1ccccc1C(c1nnnn1CC1CCCO1)N1CCN(c2ccccc2)CC1 (configuration not stated) | -1.76%

Row | Compound | activation
22 | C=CCn1c(=NC(=O)c2cccs2)sc2cc(NC(C)=O)ccc21 | 23.5% (active)
23 | O=C(c1ccc(Br)o1)N1CCN(CCOc2ccccc2)CC1 | -0.54%
24 | CCCNS(=O)(=O)c1ccc(CCC(=O)N2CCCC2)cc1 | 0.26%
25 | Cc1ccc(S(=O)(=O)N2CCN(Cc3cccc(C)c3O)CC2)cc1 | -3.27%
26 | CCOC(=O)c1cccc(NC(=O)C2CCN(c3ncnc4c3nc3n4CCCCC3)CC2)c1 | -3.05%
27 | CSc1nsc(SCC(=O)Nc2cc(C(=O)O)ccc2C)n1 | 15.6% (active)
28 | COc1cccc(OC)c1OCCN1CCN(C(=O)c2ccco2)CC1 | 14.4% (active)
29 | Cc1ccc(CN2CCN(c3ncccn3)CC2)c(C)c1 | 25.6% (active)
30 | Cc1cccc(CNC(=O)c2sc(=O)n(Cc3ccccc3C)c2C)c1 | -9.77%
31 | CN(C(=O)c1ccc(NC(=O)Cc2cccc(NC(=O)C3CCN(C(=O)c4ccccc4)CC3)c2)cc1)C1CC1 | -6.22%
32 | COC(=O)c1cc(N2CCNCC2)nc2ccccc12 | 54.9% (active)
33 | CC(=O)Nc1ccc(S(=O)(=O)N2CCC(N(C)CCC(C)C)CC2)cc1 | 6.97%
34 | CC(=O)N1c2ccc(S(=O)(=O)N3CCC(C(=O)NC4CCCC(C)C4C)CC3)cc2CC1C (configuration not stated) | -2.05%
35 | C[C@@H]1CN([C@@H](C)CO)C(=O)c2cc(Br)cnc2O[C@H]1CN(C)Cc1ccc(-c2ccccc2)cc1 | -1.74%
36 | CCCC(=O)N=c1sc2cccc(F)c2n1C | 39.7% (active)
37 | COCCCN(C(=O)CSCc1ccc(C)cc1)c1c(N)n(Cc2ccccc2)c(=O)[nH]c1=O | 7.86%
38 | COCCCN1C(=O)c2ccc(C(=O)Nc3ccc(OC)cc3OC)cc2C1=O | 12.7%
39 | C/C(=N\NC(=S)NC1CCCCC1)c1ccc(C)o1 | 21.6% (active)
40 | COc1ccc(/C(O)=C2/C(=O)C(=O)N(c3nc(C)c(C)s3)C2c2ccco2)cc1 (configuration not stated) | 0.59%
41 | CSc1ncnc2c1ncn2CCCNCc1ccco1 | 5.16%
42 | O=C(COC(=O)CCOc1ccccc1)Nc1cc(S(=O)(=O)N2CCCCC2)ccc1Cl | 2.8%

Row | Compound | activation
43 | N/C(=N\S(=O)(=O)c1cc(C(F)(F)F)cc(C(F)(F)F)c1)c1cccs1 | 31.8% (active)
44 | CCCCn1c(N)c(N(CC(C)C)C(=O)CSc2ccc([N+](=O)[O-])cc2)c(=O)[nH]c1=O | 20.3% (active)
45 | C/C(=N\OCC(=O)Nc1ccc(Br)cc1)c1cccs1 | -2.57%
46 | COCc1cc(=O)oc2cc(NS(=O)(=O)c3ccc(C)cc3)ccc12 | 6.31%
47 | CCCCNS(=O)(=O)c1ccc2nc(SCC(=O)Nc3cc(C)cc(C)c3)[nH]c2c1 | 12.2%
48 | Cc1ccc2nc(-c3ccncc3)cc(C(=O)Nc3ccc(OC(F)F)cc3)c2c1 | -2.82%
49 | CCCCC1N2CC3([N+](=O)[O-])CN1CC([N+](=O)[O-])(C2)C3(C)C (configuration not stated) | -2.15%
50 | Cc1ccc(C(=O)N/C(=C/c2cccs2)C(=O)NCC2CCCO2)cc1 (configuration not stated) | 6.31%
51 | CC1CCCCC1NC(=O)CCS(=O)(=O)c1ccc2c(c1)NC(=O)CO2 (configuration not stated) | 1.84%
52 | CN1CCN(C(=O)/C(=C\c2cccs2)NC(=O)c2cccs2)CC1 | -0.61%
53 | Cc1ccccc1NC(=O)CCOc1ccccc1 | 4.29%
54 | COc1ccc2c(c1)C(C)=CC(C)(C)N2C(=O)CNCc1ccc2c(c1)OCO2 | -18.1%
55 | CCCCn1c(N)c(N(CCC(C)C)C(=O)c2ccc([N+](=O)[O-])o2)c(=O)[nH]c1=O | 5.32%
56 | CCCOc1ccc(CNC(=O)C2CCN(c3nn4c(=O)cc(C)nc4s3)CC2)cc1 | 11%
57 | COc1cccc(C(=O)n2ccc(-c3cccs3)n2)c1 | 2.87%
58 | CCOC(=O)c1ccc(NC(=O)CS(=O)(=O)c2cn(CC)c3ccccc23)cc1 | -0.07%
59 | Cc1cc(C)n(-c2ccc(NC(=O)C3CCCCN3C(=O)c3cccs3)cc2)n1 (configuration not stated) | -0.84%
60 | O=C1Cc2cc(S(=O)(=O)Nc3cccc(F)c3)ccc2N1 | -4.43%
61 | O=c1oc(-c2ccco2)nc2sc3c(c12)CCCCC3 | -3.64%
62 | O=C(CCCN1C(=O)c2cccc3cccc(c23)C1=O)N1CCN(Cc2ccc3c(c2)OCO3)CC1 | -3.63%
